# Measurements published in the supplement of paper PMC6555819.
# How the values were obtained:
# Assay in all cases: PBM binding z-score (relative to random genomic background probes); higher = stronger binding; sequences stand for … in GC…GCGATTGACAGCGTAGAATGAAGG
# [1] = tested on: FXR:RXRa (NR concentration 270 nM, RXRa partner concentration 90 nM)
# Summary of the method: (§1)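 Binding buffer was PBS pH 7.4 with 2% milk, 0.02% Triton X-100, 1 mM DTT, 0.2 mg/mL BSA and 0.4 mg/ml salmon testes DNA. In it, ligand-free nuclear receptor dimers were incubated 1 h on custom Agilent 4×180K protein-binding microarrays carrying double-stranded probes. Antibodies against each partner (one per run) detected binding, and z-scores were calculated against random background probes after regression normalization of scanned fluorescence.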
# [2] = tested on: LXRa:RXRa (NR concentration 270 nM, RXRa partner concentration 90 nM)
# Summary of the method: as §1
# [3] = tested on: LXRa homodimer (NR concentration 270 nM)
# Summary of the method: as §1
# [4] = tested on: LXRb:RXRa (NR concentration 270 nM, RXRa partner concentration 90 nM)
# Summary of the method: as §1
# [5] = tested on: LXRb homodimer (NR concentration 270 nM)
# Summary of the method: as §1
# [6] = tested on: PPARa:RXRa (NR concentration 270 nM, RXRa partner concentration 90 nM)
# Summary of the method: as §1
# [7] = tested on: PPARg:RXRa (NR concentration 180 nM, RXRa partner concentration 90 nM)
# Summary of the method: as §1
# [8] = tested on: PPARg:RXRa 270nM:90nM, anti-RXR (NR concentration 270 nM, RXRa partner concentration 90 nM)
# Summary of the method: as §1
# [9] = tested on: PPARg:RXRa 30nM:10nM, anti-RXR (NR concentration 30 nM, RXRa partner concentration 10 nM)
# Summary of the method: as §1
# [10] = tested on: PPARg:RXRa 90nM:30nM, anti-RXR (NR concentration 90 nM, RXRa partner concentration 30 nM)
# Summary of the method: as §1
# [11] = tested on: PPARg:RXRa DBDmut IVT, anti-RXR (DBD mutation: RXRa K156A/R161A, NR concentration 270 nM, RXRa partner concentration 90 nM)
# Summary of the method: as §1
# [12] = tested on: PPARg:RXRa IVT, anti-PPARg (NR concentration 270 nM, RXRa partner concentration 90 nM)
# Summary of the method: as §1
# [13] = tested on: PPARg DBDmut:RXRa IVT, anti-PPARg (DBD mutation: PPARg1 K132A/R137A, NR concentration 270 nM, RXRa partner concentration 90 nM)
# Summary of the method: as §1
# [14] = tested on: PPARg DBDmut IVT, anti-PPARg (DBD mutation: PPARg1 K132A/R137A, NR concentration 270 nM)
# Summary of the method: as §1
# [15] = tested on: PPARg homodimer (NR concentration 180 nM)
# Summary of the method: as §1
# [16] = tested on: PXR:RXRa (NR concentration 270 nM, RXRa partner concentration 90 nM)
# Summary of the method: as §1
# [17] = tested on: PXR homodimer (NR concentration 270 nM)
# Summary of the method: as §1
# [18] = tested on: RARa:RXR (NR concentration 270 nM, RXRa partner concentration 90 nM)
# Summary of the method: as §1
# [19] = tested on: RARa homodimer (NR concentration 270 nM)
# Summary of the method: as §1
# [20] = tested on: RARb:RXRa (NR concentration 270 nM, RXRa partner concentration 90 nM)
# Summary of the method: as §1
Sequence,PBM binding z-score [1],PBM binding z-score [2],PBM binding z-score [3],PBM binding z-score [4],PBM binding z-score [5],PBM binding z-score [6],PBM binding z-score [7],PBM binding z-score [8],PBM binding z-score [9],PBM binding z-score [10],PBM binding z-score [11],PBM binding z-score [12],PBM binding z-score [13],PBM binding z-score [14],PBM binding z-score [15],PBM binding z-score [16],PBM binding z-score [17],PBM binding z-score [18],PBM binding z-score [19],PBM binding z-score [20]
GGAACGAGGGCAATCGAGTTGATAGCATGGCGAT,0.644,0.434,-0.647,-0.187,-0.883,1.38,1.12,0.753,-0.285,0.268,3.45,2.82,-0.0288,-1.1,-0.25,3.29,0.305,0.677,-0.463,1.6
CGAACTAGGTCATTGACAGGACAGAGAATAGTAA,4.59,3.18,0.538,1.92,0.12,4.71,7.41,6.39,3.83,6.06,8,8.14,4.58,3.51,2.33,1.5,-0.262,2.19,0.528,3.65
CCTTACGGGTCAATCCAGGTTATAGCATCGGAGT,5.24,6.46,0.547,4.05,0.285,4.76,3.53,3.75,1.26,2.54,3.11,3.6,0.439,-0.233,1.18,5.42,0.705,3.74,0.489,3.44
TCTAGTTAGTCACGGAGGTCACACACGACGGGTA,3.07,3.04,2.41,3.3,0.442,3.76,2.22,3.13,3.48,3.22,1.76,2.1,1.18,0.869,2.2,4.09,1.01,4.71,1.62,3.26
ATATGTAGGTTATCGGGTCATTCGGTTTGCGCAT,3.2,3.11,1.78,2.85,1.02,4.68,6.96,5.9,3.48,6.13,7.54,7.29,1.79,2.8,2.29,3.5,5.62,3.42,1.12,2.45
CATACAGGGTCTGCTAGGCCAGAGTAGGGACGGC,-0.237,-0.31,-0.443,-0.834,-0.599,-0.452,0.152,-0.899,-0.808,-0.386,-0.963,-0.162,-0.142,-0.562,0.266,-0.649,-0.0998,-0.482,0.212,0.183
TAGCCTACGTCATTCAGGGGCCAGTATAGAAAGC,-0.632,-0.447,-0.497,0.157,-0.0304,-0.0175,0.374,-0.279,-0.505,-0.468,-0.459,-0.0447,0.682,0.371,0.00959,-0.22,-0.62,-0.258,-0.456,0.27
ATCTCTACGTAAAGATAGTTCAGTGAATGCAAAT,-0.547,-0.0846,0.644,0.0178,0.419,-0.229,0.493,0.104,0.0785,0.04,-0.595,0.188,0.317,1.43,-0.705,0.115,0.219,-0.211,0.168,0.474
GGAACGAGGGCATTCGAGTGGATAGCATGGCGAT,0.825,0.32,-0.525,-0.0544,-0.833,1.13,0.858,0.594,-0.34,-0.0101,2.7,1.91,0.297,-0.551,-0.225,0.6,-0.278,0.17,-0.0575,1.74
CGTTACGGGTCACGAGGTTATAGCACGACGAGCG,6.83,4.97,0.389,4.23,-0.0926,6.15,6.94,6.69,2.7,5.8,4.5,5.57,1.39,0.539,1.92,4.65,0.178,5.93,0.803,4.56
CCTACTGGGCCATCAGGTCATTGAGATCAACGTT,1.65,1.44,1.22,1.45,-0.336,2.93,3.04,3.58,1.41,3.12,4.42,4.78,0.317,0.581,1.13,2.08,2.14,2.31,-0.158,2.22
CGTCCAAGGTCATAGGAGCTCAGTGAAGACAGAT,7.5,5.19,0.569,3.82,0.584,5.64,4.69,5.04,1.57,3.6,2.78,3.29,1.43,-0.573,2.6,4.27,1.07,4.66,0.0934,5.1
TCATATAGGTAAAGGTGGAAGTCGAACGATATGA,0.695,0.507,0.313,0.415,0.0945,1.93,2.54,3.54,4.18,3.93,3.45,2.86,1.27,1.48,0.634,0.357,0.267,0.637,0.638,0.387
GGAGCGAGGGCATTCGAGTTGATAGCATGGCGAT,0.608,1.24,-0.883,-0.106,-1.07,0.542,0.179,-0.159,-0.424,-0.195,0.18,0.079,-0.936,-1.62,-0.569,3.55,0.905,1.1,-0.544,1.75
